The record followed here is ChEMBL document CHEMBL1961873, “Compounds: GSK PKIS; Assays: Nanosyn kinase panel” (2012).

Assay [1] addresses Serine/threonine-protein kinase MRCK alpha (Homo sapiens) (UniProt Q5VT25). To be noted: at 0.1 µM.
For assay [2] the target is unchanged. To be noted: at 1 µM.
Assay [3] addresses Serine/threonine-protein kinase MRCK beta (Homo sapiens) (UniProt Q9Y5S2). Conditions: at 0.1 µM.
Assay [4] has the same target. Conditions: at 1 µM.
Assay [5] concerns the target Ribosomal protein S6 kinase alpha-5 (Homo sapiens) (UniProt O75582). Conditions: at 0.1 µM.
Assay [6] has the same target. To be noted: at 1 µM.
Assay [7] addresses Ribosomal protein S6 kinase alpha-4 (Homo sapiens) (UniProt O75676). Conditions: at 0.1 µM.
The target is the same in assay [8]. Conditions: at 1 µM.
The target of assay [9] is Ribosomal protein S6 kinase beta-1 (Homo sapiens) (UniProt P23443). To be noted: at 0.1 µM.
Sequence of Ribosomal protein S6 kinase beta-1 (Homo sapiens) (P23443 whole entry, looked up): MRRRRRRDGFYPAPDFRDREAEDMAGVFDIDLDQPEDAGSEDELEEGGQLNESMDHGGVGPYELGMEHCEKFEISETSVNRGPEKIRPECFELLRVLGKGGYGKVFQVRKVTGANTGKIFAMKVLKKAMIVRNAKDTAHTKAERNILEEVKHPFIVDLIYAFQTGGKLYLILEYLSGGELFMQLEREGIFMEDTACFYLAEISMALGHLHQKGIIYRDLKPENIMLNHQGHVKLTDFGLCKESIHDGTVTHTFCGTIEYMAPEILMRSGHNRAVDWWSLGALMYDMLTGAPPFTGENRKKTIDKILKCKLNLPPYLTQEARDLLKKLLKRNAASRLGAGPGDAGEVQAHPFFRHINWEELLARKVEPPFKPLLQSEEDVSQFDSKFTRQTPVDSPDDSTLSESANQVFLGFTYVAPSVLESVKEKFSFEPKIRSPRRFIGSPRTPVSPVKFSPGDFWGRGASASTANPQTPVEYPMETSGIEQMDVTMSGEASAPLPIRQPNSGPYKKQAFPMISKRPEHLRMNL
The target is the same in assay [10]. To be noted: at 1 µM.
Assay [11] has as its target T1, 3-phosphoinositide-dependent protein kinase 1 (Homo sapiens) (UniProt O15530).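 Further: values are mean inhibition of PDK1.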
T1 sequence (whole entry): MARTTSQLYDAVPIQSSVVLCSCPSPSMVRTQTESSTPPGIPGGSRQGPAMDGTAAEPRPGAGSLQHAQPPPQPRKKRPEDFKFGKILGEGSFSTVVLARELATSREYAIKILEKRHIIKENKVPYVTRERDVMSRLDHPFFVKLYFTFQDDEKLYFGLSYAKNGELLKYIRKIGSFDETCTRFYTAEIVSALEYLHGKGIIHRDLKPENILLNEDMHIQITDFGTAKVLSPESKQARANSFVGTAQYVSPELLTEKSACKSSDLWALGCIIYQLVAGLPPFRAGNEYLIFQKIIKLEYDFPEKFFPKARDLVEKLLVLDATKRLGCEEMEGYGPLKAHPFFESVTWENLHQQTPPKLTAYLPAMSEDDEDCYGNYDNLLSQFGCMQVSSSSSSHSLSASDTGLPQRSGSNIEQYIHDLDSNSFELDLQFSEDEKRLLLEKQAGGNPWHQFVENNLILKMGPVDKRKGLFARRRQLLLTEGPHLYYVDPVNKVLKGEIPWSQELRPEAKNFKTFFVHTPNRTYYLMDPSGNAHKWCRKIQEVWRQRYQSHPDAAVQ
Conditions: at 0.1 µM.

In assay [12] the target is cAMP-dependent protein kinase catalytic subunit alpha (Homo sapiens) (UniProt P17612). Conditions: at 0.1 µM.
Assay [13] has the same target. To be noted: at 1 µM.
The target in assay [14] is Protein kinase C alpha type (Homo sapiens) (UniProt P17252). Conditions: at 0.1 µM.
Assay [15] shares this target. To be noted: at 1 µM.
In assay [16] the target is Protein kinase C beta type (Homo sapiens) (UniProt P05771). Conditions: at 0.1 µM.
Sequence of Protein kinase C beta type (Homo sapiens) (P05771 2-671 limits assumed): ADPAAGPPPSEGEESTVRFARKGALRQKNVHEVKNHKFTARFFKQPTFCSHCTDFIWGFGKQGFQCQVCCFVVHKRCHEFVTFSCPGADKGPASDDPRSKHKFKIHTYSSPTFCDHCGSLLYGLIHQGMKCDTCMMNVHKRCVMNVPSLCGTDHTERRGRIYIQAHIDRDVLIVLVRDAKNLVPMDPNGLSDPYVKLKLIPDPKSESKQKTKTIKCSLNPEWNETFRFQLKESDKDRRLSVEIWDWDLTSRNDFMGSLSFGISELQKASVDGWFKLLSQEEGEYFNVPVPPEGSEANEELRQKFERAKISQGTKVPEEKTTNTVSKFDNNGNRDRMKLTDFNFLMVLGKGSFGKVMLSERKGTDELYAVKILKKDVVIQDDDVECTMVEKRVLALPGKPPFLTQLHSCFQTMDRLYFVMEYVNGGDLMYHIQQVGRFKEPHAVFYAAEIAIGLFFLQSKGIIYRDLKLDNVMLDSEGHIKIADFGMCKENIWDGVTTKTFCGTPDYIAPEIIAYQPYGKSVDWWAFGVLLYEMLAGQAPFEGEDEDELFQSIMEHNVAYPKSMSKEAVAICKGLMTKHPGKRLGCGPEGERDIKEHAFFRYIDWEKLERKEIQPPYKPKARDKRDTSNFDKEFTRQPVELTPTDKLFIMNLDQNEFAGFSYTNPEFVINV
Assay [17] shares this target. To be noted: at 1 µM.
In assay [18] the target is Protein kinase C eta type (Homo sapiens) (UniProt P24723). Conditions: at 0.1 µM.
Assay [19] shares this target. Conditions: at 1 µM.
Assay [20] addresses Protein kinase C gamma type (Homo sapiens) (UniProt P05129). To be noted: at 0.1 µM.

The structures appear in SMILES notation.

Sequence of Ribosomal protein S6 kinase alpha-5 (Homo sapiens) (O75582 whole entry, looked up): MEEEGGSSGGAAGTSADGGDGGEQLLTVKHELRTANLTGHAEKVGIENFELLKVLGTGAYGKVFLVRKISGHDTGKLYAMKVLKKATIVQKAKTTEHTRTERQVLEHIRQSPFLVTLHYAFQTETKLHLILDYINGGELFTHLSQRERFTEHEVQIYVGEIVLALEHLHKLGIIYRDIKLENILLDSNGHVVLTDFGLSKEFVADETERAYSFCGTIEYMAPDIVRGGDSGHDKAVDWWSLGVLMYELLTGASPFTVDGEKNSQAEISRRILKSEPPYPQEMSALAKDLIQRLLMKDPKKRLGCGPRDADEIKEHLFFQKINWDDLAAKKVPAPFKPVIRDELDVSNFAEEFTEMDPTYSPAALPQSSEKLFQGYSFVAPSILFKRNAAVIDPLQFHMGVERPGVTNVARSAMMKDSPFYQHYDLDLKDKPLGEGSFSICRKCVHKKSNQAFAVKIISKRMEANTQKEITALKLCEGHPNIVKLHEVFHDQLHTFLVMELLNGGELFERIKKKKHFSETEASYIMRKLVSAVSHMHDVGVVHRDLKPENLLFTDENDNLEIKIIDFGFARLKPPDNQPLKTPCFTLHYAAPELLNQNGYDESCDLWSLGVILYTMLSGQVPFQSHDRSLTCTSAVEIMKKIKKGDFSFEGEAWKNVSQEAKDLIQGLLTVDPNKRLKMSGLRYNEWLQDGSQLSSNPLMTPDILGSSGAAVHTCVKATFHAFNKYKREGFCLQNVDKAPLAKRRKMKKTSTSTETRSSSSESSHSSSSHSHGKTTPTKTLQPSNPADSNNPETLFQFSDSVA
Sequence of Serine/threonine-protein kinase MRCK beta (Homo sapiens) (Q9Y5S2 whole entry): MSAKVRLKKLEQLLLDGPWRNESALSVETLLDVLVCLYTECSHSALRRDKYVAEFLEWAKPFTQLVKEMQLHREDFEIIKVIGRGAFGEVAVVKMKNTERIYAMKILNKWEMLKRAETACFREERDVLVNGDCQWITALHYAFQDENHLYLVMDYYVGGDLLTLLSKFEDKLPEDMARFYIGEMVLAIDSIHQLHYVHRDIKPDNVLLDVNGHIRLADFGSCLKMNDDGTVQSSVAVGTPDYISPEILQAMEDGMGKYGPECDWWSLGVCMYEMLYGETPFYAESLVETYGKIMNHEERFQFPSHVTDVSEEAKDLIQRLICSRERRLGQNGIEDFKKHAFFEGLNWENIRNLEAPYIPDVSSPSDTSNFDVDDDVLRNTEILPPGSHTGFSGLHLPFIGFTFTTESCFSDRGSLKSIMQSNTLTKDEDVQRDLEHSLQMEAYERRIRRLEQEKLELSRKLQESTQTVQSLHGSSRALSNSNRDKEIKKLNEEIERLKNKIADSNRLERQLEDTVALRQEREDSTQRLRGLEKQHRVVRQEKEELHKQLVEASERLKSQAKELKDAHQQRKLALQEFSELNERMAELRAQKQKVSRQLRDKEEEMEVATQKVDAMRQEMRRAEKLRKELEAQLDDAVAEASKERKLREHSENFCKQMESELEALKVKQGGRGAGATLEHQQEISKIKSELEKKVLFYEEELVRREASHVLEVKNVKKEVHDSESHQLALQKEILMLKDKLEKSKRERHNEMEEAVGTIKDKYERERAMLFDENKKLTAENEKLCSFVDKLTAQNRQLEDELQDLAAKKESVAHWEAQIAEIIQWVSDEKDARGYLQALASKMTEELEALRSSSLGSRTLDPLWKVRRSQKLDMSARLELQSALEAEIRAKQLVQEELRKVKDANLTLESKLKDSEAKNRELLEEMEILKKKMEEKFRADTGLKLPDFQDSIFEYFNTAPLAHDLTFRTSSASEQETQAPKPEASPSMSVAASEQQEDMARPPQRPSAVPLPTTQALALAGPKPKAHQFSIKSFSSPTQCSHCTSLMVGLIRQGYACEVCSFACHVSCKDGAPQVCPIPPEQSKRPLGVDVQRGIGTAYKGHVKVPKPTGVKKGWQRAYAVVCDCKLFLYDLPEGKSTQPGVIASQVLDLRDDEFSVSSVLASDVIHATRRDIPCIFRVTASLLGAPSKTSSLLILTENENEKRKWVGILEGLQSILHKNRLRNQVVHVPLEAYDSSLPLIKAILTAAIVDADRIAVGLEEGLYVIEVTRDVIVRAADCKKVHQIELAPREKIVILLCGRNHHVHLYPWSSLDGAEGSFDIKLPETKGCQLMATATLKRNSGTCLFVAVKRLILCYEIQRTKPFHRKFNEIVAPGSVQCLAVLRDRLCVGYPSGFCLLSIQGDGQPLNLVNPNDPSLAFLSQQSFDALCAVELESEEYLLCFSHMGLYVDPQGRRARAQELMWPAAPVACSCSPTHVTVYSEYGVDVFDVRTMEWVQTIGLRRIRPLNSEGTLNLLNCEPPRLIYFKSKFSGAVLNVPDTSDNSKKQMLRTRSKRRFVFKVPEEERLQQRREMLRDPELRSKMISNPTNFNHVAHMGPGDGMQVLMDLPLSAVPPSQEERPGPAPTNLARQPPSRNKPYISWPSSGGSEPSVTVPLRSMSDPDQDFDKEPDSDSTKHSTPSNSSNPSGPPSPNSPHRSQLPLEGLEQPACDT

Broadly, the inhibition is the change of the read-out against control, counted positive when it falls. With `Fc1ccc(-c2nn3ccccc3c2-c2ccncc2)cc1`, the inhibition was 1.08% in assay [1]; 3.93% in assay [2]; 1.99% in assay [3]; 4.92% in assay [4]; 4.62% in assay [5]; 5.97% in [6]. Besides, the inhibition in [7] is 5.06%; in assay [8], 6.2%; in assay [9], 1.21%; in assay [10], 2.15%; in [11], 0.82%; in assay [12] it was 2.55%. Further, the inhibition amounted to 16% in assay [13]; 0.75% in assay [14]; 3.12% in [15]; 8.61% in [16]; 37.8% in assay [17]; 1.31% in assay [18]. Also, the inhibition was 3.71% in [19] and -2.68% in assay [20].

In the case of `Cc1ccc(O)cc1Nc1ccnc2cc(-c3ccccn3)ccc12`, the inhibition in assay [1] was 0.02%; in assay [2] it was -2.04%; in assay [3], 1.37%; in assay [4], 0.2%; in assay [5], 4.25%; in assay [6], 3.29%. For the same compound, the inhibition in assay [7] was 0.94%; in assay [8] it was 2.96%; in assay [9], 1.62%; in [10], 1.87%; in assay [11] it was 3.22%; in assay [12], 1.65%. In addition, the inhibition was 0.73% in assay [13]; 0.94% in assay [14]; 1.06% in assay [15]; -0.22% in assay [16]; 0.21% in assay [17]; 4.81% in assay [18]. For the same compound, the inhibition was determined as 3.71% in assay [19] and 5.48% in [20].

Regarding `CCN1CCC(CC(=O)Nc2n[nH]c3nnc(-c4cccc(F)c4F)cc23)CC1`, the inhibition in assay [1] is -3.37%; in [2], 0.57%; in assay [3], 0.12%; in [4] it was 0.92%; in assay [5], 0.93%; in [6], -0.87%. Also, the inhibition in assay [7] was 2.22%; in [8], 1.55%; in assay [9], 0.65%; in assay [10], 0.08%; in assay [11] it was 1.89%; in assay [12], 1.6%. Besides, the inhibition is 3.23% in assay [13]; 0.66% in assay [14]; 1.58% in assay [15]; 2.14% in assay [16]; 0.03% in assay [17]; 1.63% in assay [18]. For the same compound, the inhibition came to 3.3% in [19] and 3.44% in [20].

As for `NS(=O)(=O)c1ccc(Nc2ncc(-c3ccccc3)o2)cc1`, the inhibition in assay [1] was -0.91%; in [2], -1.21%; in assay [3] it was 0.24%; in assay [4] it was 1.14%; in [5] it was 3.01%; in assay [6], 4.81%. Also, the inhibition in assay [7] was 3%; in assay [8], 5.37%; in assay [9] it was 2.3%; in assay [10], 3.51%; in assay [11], 4.51%; in [12] it was 1.3%. In addition, the inhibition in assay [13] is 3.27%; in assay [14], 0%; in assay [15], 1.96%; in assay [16] it was -0.16%; in assay [17] it was 1.54%; in assay [18], 3.2%. For the same compound, the inhibition in assay [19] is 1.9%; in [20] it was 1.28%.

Take `COc1cccc(-c2c[nH]c3c(N/N=C/c4ccncc4)ncnc23)c1`: the inhibition was 0.71% in [1]; 6.35% in assay [2]; 0.92% in assay [3]; 5.25% in [4]; 8.98% in [5]; 9.82% in assay [6]. In addition, the inhibition in [7] is 2.85%; in [8] it was 4.13%; in assay [9], 2.85%; in [10] it was 8.54%; in [11] it was 6.08%; in [12] it was 1.57%. Further, the inhibition amounted to 3.93% in assay [13]; 0.02% in assay [14]; 4.24% in assay [15]; 2.33% in assay [16]; 4.29% in assay [17]; 2.72% in [18]. The inhibition in assay [19] was 1.53%; in assay [20], 2.27%.

`NC(=O)c1sc(-n2cnc3ccc(C(F)(F)F)cc32)cc1OCc1ccccc1Br`: the inhibition was -0.03% in assay [1]; 1.97% in assay [2]; 0.62% in assay [3]; 3.16% in assay [4]; 4.33% in [5]; 4.75% in assay [6]. Besides, the inhibition was 3.18% in assay [7]; 5.34% in assay [8]; 1.25% in [9]; 2.28% in assay [10]; 2.61% in assay [11]; 3.12% in assay [12]. The inhibition is 6.29% in assay [13]; 0.78% in [14]; 1.26% in assay [15]; -0.05% in assay [16]; 1.5% in assay [17]; -0.93% in [18]. Besides, the inhibition in assay [19] was 1.21%; in assay [20], -0.86%.
